The values that follow come from PubChem BioAssay AID588855 (National Center for Advancing Translational Sciences (NCATS), 2011).

Among all 410,000 compounds or so, about 5,000 (1.2%) were called active. About 13% were inconclusive and are not listed. Shown is part of a subset that was picked to be rich in actives. Values without a mark were called inactive. Calls follow the shape of the dose curve; as a rule, active = well fitted inhibition curve with a large enough effect; inconclusive = small, poorly fitted or top-dose-only effect; inactive = no such curve, though single readings can be large or run the other way.
% is scaled to controls: 0 for no effect and ±100 for the full control effect; potency is read from the fitted curve at half-maximal effect.

The assay can be described thus: qHTS for Inhibitors of TGF-b. Also: nearly all actives have a fitted effect of over 65% in size. To be noted: HepG2 CAGA-GFP TGF-b/SMAD3 reporter, GFP fluorescence, 18 h, TGF-beta stimulated, 500 pg/mL final; series mostly up to 46.1 µM; activity, negative = inhibition: at the top concentration. Put shortly:
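GFP signal (ex488/em500-530) from TGF-beta-stimulated HEPG2 CAGA-GFP cells, 500 pg/mL final, 18 h at 37 degrees C in DMEM plus 1% FBS, normalized to unstimulated and DMSO-stimulated controls.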
(In qHTS, concentration-response curves come from the screen itself.)
Regarding `Cc1ccc(Nc2c(-c3ccc(N(C)C)cc3)nc3nc[nH]n23)cc1`, the “activity, negative = inhibition” value was 9.98%.

Consider `Cc1nn(-c2ccccc2)c(C)c1/C=N/NC(=O)CSc1nc2ccccc2c(=O)n1-c1ccccc1`, for which the Potency was 3.98 µM (active).

`O=C(Nc1ccccc1F)C(c1ccccc1)N1Cc2ccccc2C1=O` (stereo not drawn): the “activity, negative = inhibition” value is -8.24%.

`Cc1nn(CC(=O)N2CCN(c3cccc(C(F)(F)F)c3)CC2)c(=O)c2cc3sccc3n12`: the “activity, negative = inhibition” value was -15.7%.

Regarding `Cc1ccc(-c2noc(-c3nnn(-c4cccc(C(F)(F)F)c4)c3N)n2)cc1`, the “activity, negative = inhibition” value was 9.38%.

For `CCc1ccc(-n2nnc(-c3nc(-c4ccccc4)no3)c2C)cc1`, the “activity, negative = inhibition” value was -34.3%.

`COc1ccccc1N1CCN(c2ncnc3onc(-c4ccc(F)cc4)c23)CC1`: the “activity, negative = inhibition” value was -2.19%.

As to `CCc1nn(CC(=O)Nc2cc(C)cc(C)c2)c(=O)c2cc3sccc3n12`, the “activity, negative = inhibition” value is 0.509%.

As for `CCOC(=O)c1c(NC(=O)c2cc(CC)on2)sc(C(C)=O)c1C`, the “activity, negative = inhibition” value was 8.3%.

For the molecule `Fc1ccc(Nc2nc(SCc3ccccc3Cl)nc3ccccc23)cc1`, the Potency was 17.8 µM (active).

Consider `O=C(Nc1cc(C(F)(F)F)ccc1Cl)c1nc2ccccc2nc1N1CCCCC1`, for which the “activity, negative = inhibition” value was 12.6%.

Consider `COc1ccc(NC(=O)CCNS(=O)(=O)c2ccc3c(c2)CCCC(=O)N3)cc1Cl`, for which the “activity, negative = inhibition” value was 2.37%.

Regarding `COc1ccc(N2CCN(CCNC(=O)c3nnc(Cc4c(F)cccc4Cl)o3)CC2)cc1`, the “activity, negative = inhibition” value was 0%.

On to `CCOc1ccccc1NC(=O)Cn1c2ncccc2c(=O)n1-c1ccc(C)c(C)c1`, for which the “activity, negative = inhibition” value is -0.756%.

`CC(Nc1nc(N2CCN(CCO)CC2)nc2ccccc12)c1ccccc1` (stereo not drawn): the “activity, negative = inhibition” value is -0.933%.

Take `O=C(CCc1nc(CN2CCN(S(=O)(=O)c3ccc(F)cc3)CC2)no1)N1CCCCC1`: the “activity, negative = inhibition” value was 15.1%.

Turning to `O=C(C[C@H]1C[C@H](C(=O)N2CCOCC2)[C@@]2(CCC3CCCC3)c3[nH]c4ccc(Cl)cc4c3CCN2C1=O)NCc1ccco1`, the “activity, negative = inhibition” value is -11.8%.

In the case of `Cc1c(-c2cccc(NC(=O)C(C)(C)C)c2)nc2ncccn12`, the “activity, negative = inhibition” value was -12.9%.

Turning to `Cc1cc(C)n(-c2nc(C(F)(F)F)nc3ccccc23)n1`, the “activity, negative = inhibition” value was 19.8%.

On to `Cc1ccc(Nc2nc(CSc3nnc(-c4ccncc4)n3-c3ccccc3C)cs2)cc1`, for which the Potency was 11.2 µM (active).

Turning to `COc1ccc(CC(N)c2csc(NC(=O)Nc3ccc(C(C)C)cc3)n2)cc1` (stereo not drawn), the “activity, negative = inhibition” value is -98.2%.

In the case of `CC(C)=CC(=O)Nc1nnc(-c2ccc(F)cc2)s1`, the “activity, negative = inhibition” value was -2.71%.

On to `CN(CC(=O)Nc1ccccc1C(F)(F)F)C(=O)Cc1ccccc1F`, for which the “activity, negative = inhibition” value was -1.45%.

Consider `COc1ccc(CCNC(=O)CN(c2ccccc2)S(C)(=O)=O)cc1OC`, for which the “activity, negative = inhibition” value is -11.8%.

Turning to `COC(=O)CCc1ccccc1S(=O)(=O)N(CCC(=O)OC)Cc1ccccc1`, the “activity, negative = inhibition” value is -14.8%.

Take `COc1ccc(CCNC(=O)c2cnc3sc(N4CCCCCC4)nn3c2=O)cc1OC`: the “activity, negative = inhibition” value was -10.2%.

Take `CC(C)Oc1cc(F)ccc1-c1cc(C(=O)Nc2ccc(F)cc2)[nH]n1`: the “activity, negative = inhibition” value is 6.2%.

For the molecule `CCOC(=O)c1c(C)[nH]c(CCC(=O)Nc2ccc(OC)c(OC)c2)c1C`, the “activity, negative = inhibition” value was -4.89%.

`CNc1nc(Nc2ccc(C)c(Cl)c2)nc(N)c1[N+](=O)[O-]`: the Potency is 11.2 µM (active).

For `COC(=O)c1ccc(NC(=O)c2cccc3c2C(=O)N(C2CCCCC2)C3)cc1`, the “activity, negative = inhibition” value is 6.39%.

As to `Cc1ccc(CNC(=O)C2(C(F)(F)F)C/C(=C\CCO)CCCO2)o1` (stereo not drawn), the “activity, negative = inhibition” value was -17.7%.

Consider `O=C(Nc1cc(C(F)(F)F)ccc1Cl)c1cc2nc(-c3ccc4c(c3)OCO4)cc(C(F)(F)F)n2n1`, for which the “activity, negative = inhibition” value was 0.776%.

For the molecule `COc1ccc(CCNC(=O)Cn2c(=O)n(-c3ccccc3)c(=O)c3c(C)c(C)sc32)cc1OC`, the “activity, negative = inhibition” value is -1.27%.

For the molecule `CCOc1ccc(NC(=O)CCc2c(C)nn(-c3ccc(N4CCCC4)nn3)c2C)cc1`, the “activity, negative = inhibition” value was -14.8%.

With `COc1ccc(-c2csc(NC3OC(=O)c4ccccc43)n2)cc1` (stereo not drawn), the Potency was 10 µM (active).

In the case of `O=S(=O)([N-]c1nc2ccccc2nc1-[n+]1ccc(Cc2ccccc2)cc1)c1ccc(Br)s1`, the Potency is 2.82 µM (active).

As for `CN(Cc1ccccc1)S(=O)(=O)c1nnc(NC(=O)c2ccccc2F)s1`, the “activity, negative = inhibition” value was -23.1%.

As for `O=C(NC1CCN(Cc2ccccc2)CC1)c1cc(Br)c(Br)[nH]1`, the “activity, negative = inhibition” value is -7.55%.

For the molecule `Cc1ccnc(NC(=O)C2CCN(S(=O)(=O)c3c(C)c(C)cc(C)c3C)CC2)c1`, the Potency is 11.2 µM (active).

As to `CCc1ccc(S(=O)(=O)Nc2cc3c(C(=O)OCc4ccccc4)c(C)oc3c3ccccc23)cc1`, the “activity, negative = inhibition” value is -10.1%.

In the case of `Cc1cccc(NC(=S)NCc2ccc3[nH]c4c(c3c2)CCCC4)c1`, the Potency is 25.1 µM (active).

Turning to `COc1ccc(OC)c(-c2csc(-c3c(N)c(C(=O)c4ccccc4)n4ccccc34)n2)c1`, the “activity, negative = inhibition” value is 9.43%.

Turning to `O=C(Nc1ccc(Cl)cn1)c1ccccc1-c1ccccc1`, the “activity, negative = inhibition” value was -1.56%.

On to `c1ccc(CNCc2ccc(CNCc3ccccc3)cc2)cc1`, for which the “activity, negative = inhibition” value is 3.53%.

`Cc1ccc2nc(/C(C#N)=C/c3ccccc3F)[nH]c2c1`: the “activity, negative = inhibition” value was -31.6%.

Regarding `Cc1ccc(CSc2nc3cccnc3n2Cc2ccc(C(=O)NC3CC3)cc2)cc1`, the “activity, negative = inhibition” value is -1.14%.

Turning to `Cc1ccc2nc(-c3ccccc3)c(CC3CCCCC3)n2c1`, the “activity, negative = inhibition” value was -13%.

For the molecule `CCOc1ccc(-c2n[nH]c3c2C(c2ccccc2OC)N(c2ccc(Br)cc2)C3=O)cc1` (stereo not drawn), the “activity, negative = inhibition” value was 1.86%.
